# An excerpt weighted towards active compounds, which were near 2.6% of everything screened.
# AI-2 QS mod: modulators of Vibrio harveyi AI-2 quorum sensing system; Vibrio harveyi JMH597 AI-2 luminescence/OD600 ratio, 9 h; stronger effect = lower value; strain lacks LuxN and CqsS sensors; 0 = neutral-control median; activity change, % at 7.5 µM; actives 0.4% (n = 300,000); AID 2094; in the data active means activity change below about -75%, passing the limit was not always enough; inconclusive means no clear call, values can overlap the other calls;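 further: luminescence divided by OD600 gain over 9 h not by final OD600 alone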
# ABCB6 inh MLPCN: blocks the human ABCB6 transporter. K562-ABCB6 porphyrin accumulation, flow cytometry, 1 h; stronger effect = lower value. AID 602162. fluorescence ratio to DMSO, % at 10 µM. actives 0.19% (n = 360,000). Q9NP58;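 active means fluorescence ratio to DMSO below 75%, the collection mean minus 3 SD; inconclusive means too few cells collected in the well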;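 further: signal is porphyrin accumulated inside mitochondria; 100% equals median channel fluorescence of DMSO control wells; lower ratio means ABCB6 inhibition with less porphyrin fluorescence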
# PABP FP inh: PABP-poly(A) binding inhibition | actives 1% (n = 290,000) | AID 2014 | calls only at 35 µM | P11940 | PABP-poly(A) RNA binding, fluorescence polarization;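 further: calls also rest on retests at 20 µM and on dose response follow-up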
# PHOSPHO1 inh: PHOSPHO1 (human) inhibition; Q8TCT1; actives 1.1% (n = 290,000); recombinant PHOSPHO1, absorbance phosphatase assay; inhibition, % at 13.3 µM; in the data active means inhibition above about 60%
# Target sequence (Q8TCT1 whole entry, looked up): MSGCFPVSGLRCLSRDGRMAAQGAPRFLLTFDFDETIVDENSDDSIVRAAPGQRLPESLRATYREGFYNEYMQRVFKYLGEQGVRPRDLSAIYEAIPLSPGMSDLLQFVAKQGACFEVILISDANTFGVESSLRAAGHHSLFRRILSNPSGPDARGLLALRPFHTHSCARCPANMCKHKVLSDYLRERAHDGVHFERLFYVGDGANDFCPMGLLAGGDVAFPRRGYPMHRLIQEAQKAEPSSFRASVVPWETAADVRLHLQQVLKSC
# eIF4H inh: inhibitors of RNA binding by human eIF4H; Q15056; AID 2012; inhibition, % at 35 µM; actives 0.94% (n = 290,000); eIF4H fluorescence polarization binding assay;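 further: calls also rest on retests at 20 µM and on dose response follow-up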
# MLLE-PAM2 inh: inhibitors of microRNA-mediated deadenylation, human PABP1 MLLE binding | actives 0.36% (n = 360,000) | P11940 | inhibition, % at 20 µM | GST-MLLE / FITC-PAM2 fluorescence polarization | AID 588489; in the data active means inhibition above about 35%, passing the limit was not always enough;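 further: plate controls were DMSO wells with GST-MLLE for no effect and wells lacking GST-MLLE protein for full effect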
# The depositor's hits bear a star; i = inactive; u = inconclusive; x = no result given; + = active, no number. Unless noted, how the calls were made is not given here.
SMILES,AI-2 QS mod,ABCB6 inh MLPCN,PABP FP inh,PHOSPHO1 inh,eIF4H inh,MLLE-PAM2 inh
CCOc1ccccc1NC(=O)C1=C(C)NC(=S)NC1c1cccs1 (centres undefined),9,100,+,9,-2,-121
CC(=O)c1sc2nsc(SCCN3CCOCC3)c2c1N,11,97,i,86*,3,21
N#C/C(=C\c1ccc(Cl)cc1)c1nc2ccccc2o1,13,92,+,2,81*,11
CCCCNC(=S)NNC(=O)c1ccoc1C,10,104,i,46,1,-34
CCN(CC)c1ccc(NC(=S)NC(=O)Cc2ccccc2)cc1,14,100,i,-27,6,15
COc1ccc(Cc2c(-c3ccc(Cl)cc3)nc3c(C)cc(Br)cn23)c(C)c1,x,102,x,x,x,-26
S=c1[nH]nc(-c2ccccc2)n1Cc1ccccc1,3,98,i,105*,-2,-7
CCSc1nnc(NC(=O)c2nc(S(=O)(=O)Cc3ccc(F)cc3)ncc2Cl)s1,24,85,i,-31,4,15
CC(/C=C(\NC(=O)c1ccccc1)C(=O)N=Nc1c(O)[nH]c2ccc(C)cc12)=C\c1ccccc1,60,73*,i,91*,3,2
Cc1[nH]c(=S)c(C#N)c(C)c1C(=O)Nc1ccccc1,26,96,i,95*,-4,7
COC(=O)[C@]12CCCCC=C1N(Cc1ccc(Cl)cc1Cl)C(=O)[C@H](CC(=O)NCc1cccc(C(F)(F)F)c1)C2,x,97,x,x,x,x
O=C(/C=C/c1ccccc1Cl)Nc1ccccc1,-48,97,i,20,-1,-3
CCc1nc2ccc(C(=O)NCc3cccs3)cn2c1N(C)Cc1nccs1,x,96,x,x,x,-4
Cc1ccccc1Nc1nnc(SCC(=O)NCc2ccco2)s1,x,99,i,87*,-6,-10
Cc1cc(C(=O)CSc2nc3ccc(Cl)cc3[nH]2)c(C)n1CC1CCCO1 (centres undefined),2,92,i,100*,3,-84
C[n+]1cnn2c1SCC1(COC1)C2,23,103,x,92*,x,-126
CCC(C)NC(=O)/C=C/c1cccs1 (centres undefined),38,95,i,4,4,3
CCOC1=C2CN(S(=O)(=O)c3ccc(C)cc3)[C@H](c3cccc(Cl)c3)C[C@@H]2N(S(=O)(=O)c2ccccc2[N+](=O)[O-])[C@H](c2ccccc2)C1,x,97,x,x,x,12
c1ccc(NC2=NCCCCS2)cc1,2,98,i,15,108*,-6
COc1ccc(N2Cc3cccc(C(=O)N4CCN(C(=O)c5ccco5)CC4)c3C2=O)cc1,40,94,+,-4,93*,-10
CCOc1ccc(C(=S)NC2CCCCC2)cc1,-3,91,i,-35,-1,33
N#Cc1ccc(NC(=O)CN2C(=O)NC(Cc3ccccc3)C2=O)cc1 (centres undefined),-15,87,i,-4,-1,6
CCOC(=O)C1=CC[C@@H](c2ccccc2C(F)(F)F)N(S(=O)(=O)c2ccc(C)cc2)[C@H]1c1ccc(C#N)cc1,x,100,x,x,x,-3
C=C(C)C(=O)Nc1cccc(C2=NOC3(C2)C[C@@H](C(N)=O)N(C(=O)/C(C)=C/C)C3)c1 (some centres undefined),9,98,+,26,83*,-2
O=c1c2c([N+](=O)[O-])cc([N+](=O)[O-])cc2sn1-c1ccc(Br)cc1,x,94,i,89*,-1,3
SMILES,AI-2 QS mod,ABCB6 inh MLPCN,PABP FP inh,PHOSPHO1 inh,eIF4H inh,MLLE-PAM2 inh
C=CCn1c(SCc2nc3ccccc3[nH]2)nnc1-c1cccc(OC)c1,15,101,i,71*,-2,-68
O=C(CCc1ccccc1)Nc1ccc(S(=O)(=O)N2CCCC2)cc1,-89*,96,i,36,4,9
Cc1cccc(NC(=O)C(C)OC(=O)CNC(=O)C2CCCCC2)c1 (centres undefined),x,100,x,x,x,1
CCCC(=O)NC(=S)Nc1cccc(Cl)c1N1CCCC1,10,100,i,11,1,45*
Nc1nc2ccc(S(=O)(=O)N3CCCCC3)cc2s1,21,89,i,50,-5,42*
Cc1ccc(CN2CCN(Cc3c[nH]c4ccccc34)CC2CCO)o1 (centres undefined),2,106,i,43,-12,-5
S=c1[nH]nc(Cc2sc(-c3ccccc3)nc2-c2ccccc2)o1,10,95,i,90*,3,-87
C(=N\Nc1nn[nH]n1)/c1ccccc1,24,103,i,71*,-5,1
O=C1NC(c2ccc(Br)cc2)Nc2sc3c(c21)CCC3 (centres undefined),9,104,+,-57,103*,-4
CC1(C)CC(=O)C2=C(C1)OC(N)=C(C#N)C21CCN(Cc2ccccc2)CC1,19,115,u,13,u,16
C/C=C/C=C/C(=O)Nc1nccs1,12,98,i,2,-2,14
O=C(N/N=C/c1cc(Cl)cc(Cl)c1O)c1ccncc1,-85*,101,u,-23,u,142
NC(=O)C1CCCN(C(=O)c2[nH]c(C(F)(F)F)nc2-c2ccccc2)C1 (centres undefined),x,90,x,x,x,1
O=C(NCc1ccccn1)[C@@H]1CCCN1C(=O)[C@@H]1CCCN1C(=O)c1cccc2ccccc12,x,100,x,x,x,x
O=C(CN1CCOCC1)N1CCc2ccccc2C(c2ccccc2)C1 (centres undefined),14,112,i,11,-4,3
O=C(CSc1ccc2nnc(-c3ccccc3)n2n1)N1CCCCC1,19,100,x,x,x,40*
CC(=O)Nc1ccc(OCC(=O)N2CCc3ccccc3C2)cc1,21,99,i,32,3,-22
COCCN(CCOC)Cc1cc(=O)oc2ccc3ccccc3c12,x,96,x,x,x,-8
COc1cc(NC(=S)NCc2cccnc2)cc(OC)c1,12,101,i,-6,1,-2
Cn1nc(C(C)(C)C)cc1N1C(=O)CCC1(C)C(=O)NC1CCCC1 (centres undefined),x,98,x,x,x,4
O=C(NCc1ccc(F)cc1)c1cc(C2CCCN(C(=O)c3ccc4c(c3)CCO4)C2)on1 (centres undefined),x,95,x,x,x,23
Cc1ccc(N(C(=O)Cn2nnc(-c3cccs3)n2)C(C(=O)NC2CCCC2)c2ccncc2)cc1 (centres undefined),14,96,i,60*,-3,14
O=C(N/N=C/c1cc(Br)cc(Br)c1O)c1ccncc1,-84*,x,i,11,u,x
COCCNC(=O)C1(C)CCN(C(=O)c2cccnc2Oc2ccccc2)C1 (centres undefined),x,96,x,x,x,5
C=CCOn1c(=O)c(-c2cc3ccccc3o2)[n+]([O-])c2ccccc21,47,103,+,18,58*,1
Cc1cc(C)cc(-n2c(SCC(=O)Nc3cccc(S(=O)(=O)NC4=NCCCCC4)c3)nc3ccccc3c2=O)c1,1,102,+,1,+,-12

# Assay outcomes from PubChem BioAssay.
